Screening data deposited in PubChem BioAssay by National Center for Advancing Translational Sciences (NCATS).
Pf growth 96h: inhibits malaria parasite growth, 96 h | Potency, µM (highest dose often 28.7 µM), for inactives: at the top dose activity change, negative = inhibition, usual class: inhibitors | P. falciparum luciferase reporter growth, 96 h | actives 6.9% (n = 320,000); note: potency is the fitted concentration of half-maximal effect; % is set by controls: 0 for no effect and ±100 for the full control effect
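Two-generation exposure (96 h) targets delayed-death phenotype. Reporter parasites carrying integrated firefly luciferase, in red cells at 2% hematocrit and 0.05% parasitemia final, kept at 37 C, 5% CO2; luminescence loss indicates inhibition.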
CHX counter: counter-screen hit for Shiga toxin inhibitors, cycloheximide; cell reporter, cycloheximide protein synthesis inhibition counterscreen; max response, %; actives 12% (n = 300,000); in the data active = max response mostly above about 13%, no sharp cut-off; inactive = mostly below about 14%; note: read at 38.3 µM for the half of the compounds with a filed dose; 0% is about no effect
Shiga toxin inh: Shiga toxin inhibition; Vero cells, Shiga toxin protein synthesis inhibition reporter; inhibition, % at 38.7 µM; actives 9.2% (n = 290,000); in the data active = inhibition mostly above about 28%, no sharp cut-off; inactive = mostly below about 43%; note: 0% is about no effect
Pf growth 48h: inhibits P. falciparum growth in the first generation, 48 h | P. falciparum luciferase growth in erythrocytes, 48 h | actives 5.9% (n = 310,000) | Potency, µM (titrated, usually from 28.7 µM), without a hit: top-dose activity change, negative = inhibition, actives largely listed as inhibitors; note: potency is the fitted concentration of half-maximal effect; % is set by controls: 0 for no effect and ±100 for the full control effect
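In quantitative HTS format, infected erythrocytes bearing luciferase-reporter parasites were treated for a single generation at 37 C. Luminescence after adding detection reagent served as the growth measure.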
The depositor's hits bear a star; ? = inconclusive; . = no result shown; [ ] = dose if it differs, or a comment. Compounds with a hit are over-represented: about 21% of the library has one in this group of screens. Unless noted, calls come from the whole dose curve; as a rule, active = well fitted inhibition curve with a large enough effect; inconclusive = small, poorly fitted or top-dose-only effect, or another doubt; inactive = no such curve, though single readings can be large or run the other way.

SMILES	Pf growth 96h	CHX counter	Shiga toxin inh	Pf growth 48h
Cc1ccc(C(=O)Cn2nnc(-c3ccccc3)n2)cc1	22.0%	21.2	81.8*	38.2%
CC(=O)Nc1ccc(NC(=S)Nc2ccccc2)cc1	-0.9%	1.2	-4.7	11.9%
COc1ccccc1CNC(=O)c1sccc1C	11.0%	5.7	35.1	20.3%
Cc1nc2c(-c3ccccc3)c[nH]n2c(=O)c1Cc1ccccc1	60.3%	61.6*	121.1*	105.1%
Cc1ccc(S(=O)(=O)N2CCC(C(=O)Nc3ccccc3N3CCCC3)CC2)cc1	0.0%	.	.	?
O=C(O)c1cccc(N2C(=O)c3cccc(Oc4ccc(Cl)cc4)c3C2=O)c1	?	18.6*	0.9	-4.2%
CCCCn1c(=O)cc(O)c2ccccc21	-16.9%	-2.9	-16.0	-7.2%
CCC(=O)O[C@]1(C(=O)CCl)[C@@H](C)CC2C3C[C@H](F)C4=CC(=O)C=CC4(C)[C@@]3(F)C(O)CC21C (stereo partly drawn)	-12.6%	.	.	1.9µM*
COc1ccccc1CNC(=O)c1cc2c(=O)[nH]c3ccccc3c2n1C	-9.7%	1.3	-12.3	?
CCOC(=O)c1c(C)[nH]c(-c2csc(N)n2)c1C	?	12.0	30.3	2.94µM*
O=C1/C(=C\c2ccc(-c3ccccc3Cl)o2)SC(=S)N1CC1CCCO1 (stereo not drawn)	0.0%	-1.8	-15.9	7.9%
CN(C)c1ccc(NC(=O)c2sc(SCC(=O)Nc3nccs3)nc2N)cc1	5.8%[5.75 µM]	33.1*	108.7*	-18.5%
COc1ccc(C[C@H]2CN3C(=NC[C@H]3C)N2CCNC(=O)c2ccc(C)c(Br)c2)cc1	3.7µM*	-0.3	-12.2	-6.4%
COc1cc(C(=O)NCCc2ccc(S(=O)(=O)N3CCCC3)cc2)cc(OC)c1OC	41.2%	1.3	19.2	?
CCOC(=O)C1(CCc2ccccc2)CCN(Cc2ccc(NC(C)=O)cc2)CC1	4.15µM*	-2.8	-5.3	?
O=C(CCN1C(=O)CSc2ccccc21)Nc1ccc(OC(F)(F)F)cc1	-0.6%	.	.	-6.2%
NNC(=O)c1cc(-c2ccccc2)sc1N	?	35.7*	36.3	9.28µM*
Cc1ccc(/C=C(\NC(=O)c2ccccc2)C(=O)NC2CCN(Cc3ccccc3)CC2)o1	0.0%	-2.3	-29.6	?
CCCC[C@H]1C2=C3[C@@H](CC(C(=O)OC)=C[C@@H](C(=O)OC)[C@H]3C(C)(C)C2=O)n2c(=O)n(C)c(=O)n21	.	-2.1	4.8	.
Cc1nc(-c2nnc(SCC(=O)Nc3ccc(Cl)cc3)n2C)cs1	15.8%	0.8	17.4	-3.5%
O=C(CN1C(=O)S/C(=C\C=C\c2ccccc2)C1=O)Nc1cccc(O)c1	32.5%	33.6*	38.0*	?
COc1ccc(C(C[N+](=O)[O-])c2c(-c3ccccc3)cc3ccccn23)c(OC)c1 (stereo not drawn)	.	54.9	71.3*	10.4µM*
COc1ccc(S(=O)(=O)N2CCCOC2CNC(=O)C(=O)NCc2ccncc2)cc1 (stereo not drawn)	-0.6%	-3.8	-25.5	-4.7%
CCc1cccc2c(C(=O)COC(=O)c3ccc([N+](=O)[O-])s3)c[nH]c12	?	-2.1	46.0	?
COC(=O)c1c(NC(=S)NN2CCN(C)CC2)sc2c1CCC(C)C2 (stereo not drawn)	?	-6.5	-12.2	?
SMILES	Pf growth 96h	CHX counter	Shiga toxin inh	Pf growth 48h
NC(=O)c1ccc(NC(=O)c2cccc3c2OCCCO3)cc1	34.9%	-2.2	-11.4	42.5%
Cc1nc2sccn2c(=O)c1CCN1CCC(=C(c2ccc(F)cc2)c2ccc(F)cc2)CC1	10.4µM*	-1.1	-5.2	10.4µM*
COc1ccc(NS(=O)(=O)c2ccc(C)c(C(=O)NCC(c3ccco3)N3CCCCC3)c2)cc1 (stereo not drawn)	?	.	.	-10.7%
CC(/C=C/c1ccccc1)=N/NC(=O)CNC(=O)c1ccccc1F	42.9%	22.2	16.2	-10.2%
CC1=C(C(=O)Nc2ccccc2C(=O)NCc2ccccc2)SCCO1	?	4.9	-2.3	?
Cc1ccccc1OCCOc1ccccc1C=C(C#N)C#N	161.3%	28.2*	35.5*	13.9%
COc1cc(SC)ccc1C(=O)OCC(=O)NC1CCCC1	82.5%	54.2*	112.7*	0.0%
CCN(CC)S(=O)(=O)c1ccc(Cl)c(C(=O)OC2CC(C)OC2=O)c1 (stereo not drawn)	14.7%	-3.4	-9.2	6.2%
COc1ccc(NC(=O)Nc2ncccc2C)cc1	18.4%	20.4*	62.6*	265.2%
Cc1cc(C(=O)NC2CCCc3c2cnn3-c2ccc(C(C)(C)C)cc2)nn1C (stereo not drawn)	18.4%	-1.2	-22.9	-19.4%
Clc1ccc(C[n+]2csc3ccccc32)cc1	14.6%	18.7*	42.6*	65.7%
CCOC(=O)[C@H]1[C@H]2COc3ccc(Cl)cc3[C@@H]2N2C(=O)CN(Cc3ccc(Cl)cc3)C(=O)[C@@]12C	?	.	.	14.7µM*
O=C(Nc1ccc(CN2CCOCC2)cc1)c1ccc2ccccc2c1	?	59.3*	46.4*	24.1%
Cc1ccccc1N(CC(=O)NCCc1ccccc1)C(=O)c1csnn1	19.6%	-4.6	-2.7	28.2%
Cc1ccc(C(=O)N2CCN(S(=O)(=O)c3ccccc3[N+](=O)[O-])C2)cc1	?	37.1*	92.2*	19.6%
COc1cccc(NC(=O)Nc2ccccc2SC)c1	3.5%	37.2*	84.0*	30.2%
N#C/C(=C\C=C\c1ccccc1[N+](=O)[O-])c1nc(-c2ccc3c(c2)OCO3)cs1	28.1%	-1.1	-4.2	19.5%
COc1cccc(C(=O)Nc2ccc(NC(=O)C(C)(C)C)cn2)c1	?	12.0*	41.1*	42.2%
Cc1cnc(C(=O)OCC(=O)c2c[nH]c3ccccc23)cn1	?	.	.	13.1µM*
CC(=O)N1CCN(C(=O)c2cc(S(=O)(=O)N(C)Cc3ccccc3)ccc2Cl)CC1	61.1%	.	.	?
COC(=O)c1cn(NC(=O)Cn2nc([N+](=O)[O-])c(Br)c2C)c(=O)c2ccccc12	9.0%	-2.1	-18.0	15.9%
O=C(c1ccccc1)c1nn(-c2ccccc2)c(=O)cc1C(F)(F)F	0.0%	17.0*	26.6	90.8%
COc1ccc(OCC(=O)c2c[nH]c3ccccc23)cc1	41.6%	45.1*	53.7*	0.2%
